# Assay outcomes (PubChem)
# MCF10A rerep = A quantitative high throughput screen for small molecules that induce DNA re-replication in MCF 10a normal breast cells; MCF 10A DNA re-replication, Hoechst nuclear intensity, 48 h; 2.9% of 350,000 active; Potency, µM (top dose mostly 46.1 µM), for the others: at the highest dose activity, positive = re-replication, most hits filed as activators; AID 624296, 2012; further: potency means the concentration at half of the fitted maximal effect; % of control where 0% means no effect; nearly all actives have a fitted effect of over 50% in size
# Vif-A3F inh = qHTS for Inhibitors of Vif-A3F Interactions: qHTS. AID 602313, 2012. Potency, µM (series often up to 46.1 µM), for inactives: at the highest dose activity, negative = active. 0.2% of 390,000 active. HeLa A3F-eYFP + Vif (tagged APOBEC3F with the HIV-1 protein that degrades it), YFP fluorescence increase; further: potency means the concentration at half of the fitted maximal effect; % of control where 0% means no effect; nearly all actives have a fitted effect of over 65% in size
#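 HeLa cells stably expressing Vif plus C-terminally eYFP-tagged A3F were seeded, incubated overnight at 37 deg C, dosed with compound, incubated overnight again at 37 deg C. Yellow fluorescence (Ex 488/Em 500-530) reported blocked Vif-mediated A3F-eYFP degradation.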
# Giardia kill = Small Molecules that selectively kill Giardia lamblia: qHTS; Giardia lamblia trophozoite viability; activity change, % at 7.66 µM, hits read low; 0.15% of 340,000 active; AID 540267, 2011; in the data active means activity change below about -80%; inconclusive means between about -30% and that limit;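 further: parasites exposed to compound for two days anaerobically before the ATP read; on the % scale 0 is the no-effect control and ±100 the full control effect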
#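 Luminescent ATP signal served as the viability read-out, measured 15-30 min after adding ATP detection reagent to trophozoites that had been incubated with compounds for 48 hrs at 37 deg C anaerobically at 100 cells/well.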
# SW480 rereplic = A quantitative high throughput screen for small molecules that induce DNA re-replication in SW480 colon adenocarcinoma cells; SW480 DNA re-replication, Hoechst DNA content imaging, 48 h; Potency, µM (titrated, usually from 46.1 µM), for the others: at the top dose re-replication activation, actives largely listed as activators; 1.8% of 340,000 active; further: potency means the concentration at half of the fitted maximal effect; % of control where 0% means no effect; nearly all actives have a fitted effect of over 55% in size
#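 Hoechst fluorescence of nuclei (405 nm excitation, 500-530 nm emission) measured by plate-scanning imager after 48 hr compound exposure at 37 C; re-replication scored as increased number of nuclei with elevated intensity.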
# Vif-A3G inh = qHTS for Inhibitors of Vif-A3G Interactions: qHTS; DNA dC->dU-editing enzyme APOBEC-3G (Homo sapiens), Q9HC16; HeLa A3G-eYFP + Vif (tagged APOBEC3G with the HIV-1 protein that degrades it), YFP fluorescence, overnight; Potency, µM (top dose mostly 46.1 µM), inactives show at the highest dose activity, negative = active, hits mostly inhibitors; 0.076% of 410,000 active; further: potency means the concentration at half of the fitted maximal effect; on the % scale 0 is the no-effect control and ±100 the full control effect; nearly all actives have a fitted effect of over 60% in size
# Target sequence (Q9HC16 whole entry, looked up): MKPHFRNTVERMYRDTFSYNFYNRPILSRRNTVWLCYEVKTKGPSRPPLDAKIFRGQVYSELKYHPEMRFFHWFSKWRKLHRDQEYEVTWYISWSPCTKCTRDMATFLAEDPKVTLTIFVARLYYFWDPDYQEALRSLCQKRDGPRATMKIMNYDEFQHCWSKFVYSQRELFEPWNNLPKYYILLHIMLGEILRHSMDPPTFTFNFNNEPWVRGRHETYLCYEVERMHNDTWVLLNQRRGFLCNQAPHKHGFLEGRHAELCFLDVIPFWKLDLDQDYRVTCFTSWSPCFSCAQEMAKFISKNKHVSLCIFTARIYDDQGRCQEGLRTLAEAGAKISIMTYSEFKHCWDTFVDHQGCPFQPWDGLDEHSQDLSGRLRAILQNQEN
#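 Read-out is eYFP fluorescence (Ex 488/Em 500-530) from Vif-expressing HeLa A3G-eYFP cells; more signal means A3G escaped Vif-mediated degradation. Cells plated overnight, compound pinned in, incubated overnight at 37 deg C.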
# IL1B secr inh = qHTS for Inhibitors of Inflammasome Signaling: IL-1-beta AlphaLISA Primary Screen. THP-1 LPS/ATP IL-1B secretion, AlphaLISA, 16 h; stronger effect = lower value. activity change, % at 57.5 µM. 4.7% of 360,000 active; in the data active means activity change below about -50%; inconclusive means mostly about -30% to -49%; further: on the % scale 0 is the no-effect control and ±100 the full control effect
#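 THP-1 cells pretreated 1 hr with compounds (up to 57.5 uM final), then stimulated with LPS (250 ng/mL final) plus ATP (1.25 mM final); secreted IL-1B measured by AlphaLISA after 16 hr, decreased signal indicating inhibition.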
# Active calls of the source: *; ? = inconclusive; . = not tested or not shown; [ ] = dose if it differs, or a comment. The list is not random: actives were taken first. Their share in the collection is about 6.9%. Unless noted, the call rests on the fitted dose curve; in most records, active means well fitted curve in the direction sought with a large enough effect; inconclusive means small, poorly fitted or top-dose-only effect, or another doubt; inactive means no such curve, though single readings can be large; an effect the other way counts as inactive or inconclusive.
SMILES,MCF10A rerep,Vif-A3F inh,Giardia kill,SW480 rereplic,Vif-A3G inh,IL1B secr inh
COc1cc(OC)c(/C=C2\C(=O)Nc3ccccc32)c(OC)c1,5.17µM*,2.0%,5.7,11.6µM*,?,-1.9
CC(C)CCCn1c(O)c(/C=C2/C=CC=N2)c(=O)[nH]c1=O,18.4µM*,25.1µM*,2.4,13µM*,?,-18.4
CCCCCCCCCC(CC)c1ccc(S(=O)(=O)O)cc1 (configuration not stated),0.5%,.,.,?,.,.
CC(C)(C)c1cc(C=C(C#N)C#N)cc(C(C)(C)C)c1O,?,0.2%,-5.5,-44.7%,-5.2%,-76.9*
CNC(=O)Oc1ccc(-c2cn3cc(Cl)ccc3n2)cc1,?,-14.0%,-86.4*,4.3%,2.4%,?
Cc1cccc(C)c1-n1nnnc1C(c1cc2ccccc2o1)N1CCC(n2c(=O)[nH]c3ccccc32)CC1 (configuration not stated),.,.,.,.,-12.1%,-23.4
O=C1C(I)=CC(=C(c2cc(I)c(O)c(I)c2)c2ccccc2C(=O)O)C=C1I,?,.,.,-2.7%,.,.
CC(=O)Nc1cccc(-c2ccnc3c2CC(C(=O)NCc2ccco2)O3)c1 (configuration not stated),.,.,.,.,?,23.1
O=C1NCN(c2ccccc2)C12CCN(C(c1cccc3ccccc13)c1nnnn1Cc1ccccc1)CC2 (configuration not stated),.,.,.,.,-6.5%,?
C[N+]1([O-])[C@H]2CC[C@H]1CC(OC(=O)[C@@H](CO)c1ccccc1)C2 (some centres not stated),5.9%,.,.,0.3%,.,.
Cc1ccc(-n2c(/C=C/c3ccc(Br)s3)nc3ccccc3c2=O)cc1C,.,1.2%,.,.,?,.
CC(C)COC(=O)OCN1C(=O)CN(CCN2CC(=O)N(COC(=O)OCC(C)C)C(=O)C2)CC1=O,?,-3.0%,11.5,?,-3.1%,-15.2
FC(F)(F)c1ccc2c(c1)N(CCCN1CCN(CCCl)CC1)c1ccccc1S2,?,-1.1%,19.3,-2.8%,-15.0%,-116.2*
COc1ccc(CN2CCCC(C(=O)c3cccc(Cl)c3)C2)cc1 (configuration not stated),4.7%,-30.3%,-18.8,0.6%,0.8%,-12.0
COc1ccc(CNCCc2c(C)[nH]c3ccc(OC(F)(F)F)cc23)c(OC)c1,20.6µM*,11.4%,-3.0,?,-19.0%,-95.5*
COc1ccc2c(c1)c(CCN)c(C)n2Cc1ccccc1,0.0%,-14.4%,-10.0,-47.5%,2.5%,-51.7*
COc1cc(C)c(-c2nc(CN3C[C@@H]4C[C@@H](C3)c3cccc(=O)n3C4)c(C)o2)cc1C,-7.2%,1.6%,-15.1,2.7%,-0.4%,-114.7*
CC1CCN(c2ccccc2NC(=O)c2cc3ccccc3o2)CC1,?,-10.7%,1.0,13.0%,-3.4%,0.0
CCCCn1c(O)c(C=NCCCn2ccnc2)c(=O)[nH]c1=O,-5.2%,3.8%,-8.9,-3.8%,1.3%,9.9
COc1cc(C[C@@H](C)N)c(OC)cc1I,-3.9%,-4.7%,-5.6,12.0%,0.5%,-63.8*
Brc1nc(-c2ccccc2)nc(-c2ccccc2)c1Br,?,-3.5%,-1.8,-6.6%,3.8%,21.0
CCOC(=O)c1ccc(-[n+]2c(-c3ccccc3)cc(-c3ccccc3)cc2-c2ccccc2)cc1,?,-18.3%,17.1,?,-9.5%,-98.8*
Clc1ccccc1Cl,-1.0%,.,.,-8.5%,.,.
